The values below come from PubChem BioAssay.

Each structure is given as a SMILES string. Calls of active or inactive are those of the source.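 The calls were made as follows, unless noted: active = inhibition at or above 50% at 10 µM; inactive = inhibition below 50%.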

Broadly, the inhibition is the relative decrease from the control value, in per cent.

Assay [1] can be described thus: inhibitors of TNFa-induced NFkB p65 translocation, primary screen, imaging, HUVEC, MLSMR starter and 10KST1 sets (AID 438;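 active = inhibition above 20% together with a positive visual image hit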;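 also: compound added about 3h40 before a 20 min TNFalpha stimulation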;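 as to inhibition: signal is the nuclear over cytoplasmic p65 intensity ratio per well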). As to conditions: HUVEC TNFa-induced p65 nuclear translocation; cell count: measured here: nuclei count (cytotoxicity indicator), at 2.08 µM; inhibition: at 2 µM, stronger effect = higher value, 0% TNFa-plus-vehicle, 100% no-TNFa wells.
The nature of assay [2]: reduction of polyQ htt aggregates in cells – imaging, exon1htt(103Q)mCFP cells, high-content imaging, primary screen (AID 483;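 active = visual image review flags a hit and inhibition of aggregation exceeds 20%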;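 also: compound exposure lasted 3 days before fixation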;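 as to nuclei count: percent of the per-plate median nuclei count of sample wells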). The following applies: exon1htt(103Q)mCFP cell line, aggregate imaging, at 2 µM; inhibition of aggregation: stronger effect = higher value; nuclei count: measured here: cell count, toxicity.
A short description of assay [3]: endothelial E-selectin expression blockers – imaging, HUVEC, immunofluorescence, MLSMR starter and 10KST1 sets, primary screen (AID 487;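 active = visually confirmed hit in the image check and inhibition above 20%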;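 as to inhibition: signal is fraction of cell area covered by stained E-selectin grains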;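 as to nuclei count: 100% = median nuclei count of all wells on the same plate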). As to conditions: HUVEC TNFalpha-induced E-selectin immunofluorescence imaging, at 2 µM; inhibition: stronger effect = higher value; nuclei count: measured here: cell number, toxicity.
Assay [4] concerns the target Voltage-gated potassium channel subunit beta-2 (Rattus norvegicus) (UniProt P62483). Nature of the assay: inhibitors of rat Kvbeta2 reductase activity – biochemical, NADPH fluorescence, primary screen (AID 622;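 active = fluorescence slope higher than the sample average by over 3 SD, cut at about -0.22 in these data, passing the limit was not always enough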;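 also: slope of raw intensity against log time taken from 70 to 1610 s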). The following applies: recombinant KvBeta, 4-cyanobenzaldehyde reduction, at 10 µM, stronger effect = higher value.
The target is the same in assay [5]. Nature of the assay: enhancers of rat Kvbeta2 NADPH turnover – biochemical, NADPH fluorescence, primary screen (AID 623;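 active = NADPH fluorescence slope more negative than the mean of all samples by about 3 SD, 99.7% confidence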;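 also: fluorescence intensity change per second fitted from 20 to 320 s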). The following applies: Recombinant KvBeta, NADPH fluorescence decrease slope, 10 min; at 10 µM; stronger effect = lower value.
The target in assay [6] is Alpha-2C adrenergic receptor (Homo sapiens) (UniProt P18825). The assay is described as follows: compounds altering alpha2C-coupled GIRK flux – cell-based, HEK293 alpha2C/GIRK1/2, thallium flux, primary screen (AID 624;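 active = fluorescence slope after compound addition differing from the mean of all screened samples at 99.7% confidence, in either direction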;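 also: slope of fluorescence ratio to pre-addition baseline per second over 15 to 24 s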). As to conditions: thallium flux BTC fluorescence, at 10 µM, actives lie on both sides.
A short description of assay [7]: blockers of RIG-like receptor reporter activation – cell-based, Sendai virus stimulus, luciferase, 10K MLSCN set, TLR/RLR signaling modifier project, primary screen (AID 602276).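 Also: firefly luciferase from ISG56 promoter only with Renilla not read in this screen; 0% = Sendai virus plus DMSO and 100% = medium plus DMSO without virus.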 As to conditions: HEK293 RL24 IRF3 luciferase reporter, at 10 µM, stronger effect = higher value. (In general: A reporter such as luciferase makes a cellular process visible.)
Assay [8] can be described thus: TLR3 IRF3 reporter activation blockers – cell-based, poly I:C stimulus, luciferase, 10K MLSCN set, primary screen (AID 602277;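 active = inhibition of the reporter signal at or above 50%; inactive = inhibition below 50%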). As to conditions: HEK293-TLR3 RL24 IRF3 luciferase reporter, at 10 µM, stronger effect = higher value.

Chain of Voltage-gated potassium channel subunit beta-2 (Rattus norvegicus) (P62483 whole entry, looked up): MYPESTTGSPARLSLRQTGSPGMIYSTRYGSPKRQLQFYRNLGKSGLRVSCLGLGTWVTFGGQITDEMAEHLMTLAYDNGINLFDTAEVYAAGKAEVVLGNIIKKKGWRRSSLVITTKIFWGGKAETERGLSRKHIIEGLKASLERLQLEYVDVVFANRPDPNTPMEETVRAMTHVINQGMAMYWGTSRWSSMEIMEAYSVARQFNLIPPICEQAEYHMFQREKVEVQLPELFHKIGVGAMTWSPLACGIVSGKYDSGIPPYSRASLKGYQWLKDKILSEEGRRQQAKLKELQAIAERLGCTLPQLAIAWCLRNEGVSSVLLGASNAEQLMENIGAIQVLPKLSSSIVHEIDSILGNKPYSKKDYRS
Chain of Alpha-2C adrenergic receptor (Homo sapiens) (P18825 whole entry, looked up): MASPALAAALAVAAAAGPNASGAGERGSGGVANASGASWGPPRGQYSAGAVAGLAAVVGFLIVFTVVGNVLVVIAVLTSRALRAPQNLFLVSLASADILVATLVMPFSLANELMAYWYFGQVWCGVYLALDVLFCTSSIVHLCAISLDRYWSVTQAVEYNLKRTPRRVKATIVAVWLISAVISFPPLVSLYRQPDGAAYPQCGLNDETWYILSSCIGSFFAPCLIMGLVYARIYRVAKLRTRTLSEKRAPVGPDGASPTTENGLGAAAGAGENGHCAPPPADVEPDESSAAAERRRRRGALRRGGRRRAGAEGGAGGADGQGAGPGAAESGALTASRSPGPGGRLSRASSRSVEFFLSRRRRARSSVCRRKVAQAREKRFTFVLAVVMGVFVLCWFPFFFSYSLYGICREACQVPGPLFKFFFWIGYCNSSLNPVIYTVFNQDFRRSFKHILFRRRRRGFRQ

As to `COc1cccc(-c2csc3nnc(SCC(=O)c4ccc(NC(C)=O)cc4)n23)c1`, the cell count in assay [1] stood at 452. For the same compound, the inhibition is 0% (inactive) in assay [1], -116% (inactive) in assay [3], 8.19% (inactive) in assay [7] and 17.5% (inactive) in assay [8]. Further, the inhibition of aggregation in assay [2] was 21.2% (inactive). Besides, the results for the nuclei count in assay [2] and in assay [3] were 106% and 176%, respectively. For the same compound, in assay [4], the fluorescence slope is -0.47 (inactive). In assay [5], the NADPH fluorescence slope was 0.000104 (inactive). Also, the slope in assay [6] was 0.00779 (inactive).
On to `CC(C)C(NC(=O)c1ccc(S(=O)(=O)N2CCOCC2)cc1)c1nc2ccccc2[nH]1` (centres undefined), for which, in assay [1], the cell count was determined as 276. Moreover, the inhibition in assay [1] was 15.9% (inactive); in assay [3] it was 8.4% (inactive); in assay [7] it was 13.3% (inactive); in assay [8] it was 26% (inactive). Besides, the inhibition of aggregation in assay [2] was -10.8% (inactive). The nuclei count in assay [2] was 114%; in assay [3], 98.7%. The fluorescence slope in assay [4] is -0.436 (inactive). Moreover, the NADPH fluorescence slope in assay [5] is -9.2e-05 (inactive). In addition, the slope in assay [6] was 0.00591 (inactive).
For `O=C(Nc1ccc(N2CCN(Cc3ccccc3Cl)CC2)cc1)c1cccnc1`, in assay [1], the cell count was 630. The inhibition was -4.2% (inactive) in assay [1], -27% (inactive) in assay [3], -23.5% (inactive) in assay [7] and -14.5% (inactive) in assay [8]. In assay [2], the inhibition of aggregation was 15.2% (inactive). The nuclei count in assay [2] came to 65.6%; in assay [3] it was 102%. The fluorescence slope in assay [4] was -0.478 (inactive). The NADPH fluorescence slope in assay [5] was 1.4e-05 (inactive). The slope in assay [6] was 0.00649 (inactive).
Regarding `CCc1noc(C)c1C(=O)NCCc1ccc(OC)c(OC)c1`, the cell count in assay [1] came to 395. For the same compound, the inhibition in assay [1] is 3.7% (inactive); in assay [3], 11.4% (inactive); in assay [7], 14.3% (inactive); in assay [8], 19.8% (inactive). Also, the inhibition of aggregation in assay [2] is -16.2% (inactive). The nuclei count worked out at 121% in assay [2] and 96.9% in assay [3]. Further, the fluorescence slope in assay [4] is -0.468 (inactive). In assay [5], the NADPH fluorescence slope is -4.2e-06 (inactive). Moreover, the slope in assay [6] is 0.00531 (inactive).
As for `CCC1CCCN1Cn1cnc2c([nH]c3ccc(OC)cc32)c1=O` (centres undefined), the cell count in assay [1] was found to be 602. The inhibition in assay [1] was -7.6% (inactive); in assay [3], -53.1% (inactive); in assay [7], 11.1% (inactive); in assay [8], 26.1% (inactive). The inhibition of aggregation in assay [2] was 3.4% (inactive). The figures for the nuclei count in assay [2] and in assay [3] were 108% and 86.2%, respectively. Besides, the fluorescence slope in assay [4] is -0.396 (inactive). For the same compound, the NADPH fluorescence slope in assay [5] is -1.1e-05 (inactive). Moreover, in assay [6], the slope was 0.0053 (inactive).
Take `COc1ccc(OC)c(-c2cc(C(=O)NCc3cccs3)no2)c1`: the cell count in assay [1] was determined as 248. Also, the inhibition in assay [1] is 1.3% (inactive); in assay [3], -23.8% (inactive); in assay [7] it was 3.16% (inactive); in assay [8], 32% (inactive). Further, in assay [2], the inhibition of aggregation is 29.5% (inactive). Moreover, the nuclei count in assay [2] was found to be 101%; in assay [3], 124%. The fluorescence slope in assay [4] was -0.487 (inactive). In addition, the NADPH fluorescence slope in assay [5] was -5.5e-06 (inactive). In assay [6], the slope was 0.00616 (inactive).
For `O=C(CCCNS(=O)(=O)c1ccccc1)NCc1ccco1`, the cell count in assay [1] stood at 242. Further, the inhibition was -6.9% (inactive) in assay [1], 27.9% (inactive) in assay [3], 12.9% (inactive) in assay [7] and 10.4% (inactive) in assay [8]. In assay [2], the inhibition of aggregation is 22.9% (inactive). Also, the nuclei count in assay [2] is 80.7%; in assay [3], 80.8%. Further, the fluorescence slope in assay [4] is -0.425 (inactive). Moreover, in assay [5], the NADPH fluorescence slope is -1.4e-05 (inactive). Besides, in assay [6], the slope was 0.00453 (inactive).
For the compound `CC(C)COC(=O)NCC12C=CC(O1)C1C(=O)N(c3ccc(Cl)cc3)C(=O)C12` (centres undefined), in assay [1], the cell count was found to be 280. Also, the inhibition in assay [1] is -0.5% (inactive); in assay [3] it was 5.7% (inactive); in assay [7] it was -5.72% (inactive); in assay [8] it was 0.93% (inactive). The inhibition of aggregation in assay [2] was -14.3% (inactive). In addition, the values for the nuclei count in assay [2] and in assay [3] were 104% and 119%, respectively. Also, the fluorescence slope in assay [4] was -0.447 (inactive). In addition, the NADPH fluorescence slope in assay [5] was -0.000376 (inactive). Also, the slope in assay [6] was 0.005 (inactive).
Consider `COc1ccc(Oc2nc(Oc3ccc(OC)cc3)nc(Oc3ccc(OC)cc3)n2)cc1`, for which the cell count in assay [1] amounted to 320. The inhibition in assay [1] is -5.1% (inactive); in assay [3], -4.6% (inactive); in assay [7] it was 3.19% (inactive); in assay [8], 11.5% (inactive). Besides, the inhibition of aggregation in assay [2] is -10.7% (inactive). The nuclei count was 109% in assay [2] and 106% in assay [3]. In addition, in assay [4], the fluorescence slope is -0.536 (inactive). The NADPH fluorescence slope in assay [5] was -1.9e-06 (inactive). The slope in assay [6] is 0.00755 (inactive).
`Cc1cccc(-n2ncc3c(NCc4cccnc4)ncnc32)c1`: the cell count in assay [1] amounted to 670. Further, the inhibition was -21.7% (inactive) in assay [1], -18.5% (inactive) in assay [3], -49.1% (inactive) in assay [7] and -205% (inactive) in assay [8]. In assay [2], the inhibition of aggregation is 9.2% (inactive). Moreover, the nuclei count in assay [2] amounted to 101%; in assay [3], 119%. Moreover, the fluorescence slope in assay [4] is -0.555 (inactive). The NADPH fluorescence slope in assay [5] is -3.3e-05 (inactive). In assay [6], the slope was 0.00696 (inactive).
`O=S(=O)(Nc1ccc2c(c1)OCO2)c1ccc(Br)s1`: the cell count in assay [1] was found to be 285. Further, the inhibition in assay [1] is -5.5% (inactive); in assay [3], 8.4% (inactive); in assay [7], 0.155% (inactive); in assay [8] it was -19.3% (inactive). Moreover, the inhibition of aggregation in assay [2] is 14.8% (inactive). The figures for the nuclei count in assay [2] and in assay [3] were 92.9% and 95.6%, respectively. In addition, the fluorescence slope in assay [4] was -0.31 (inactive). The NADPH fluorescence slope in assay [5] was 1.5e-05 (inactive). Further, the slope in assay [6] was 0.00308 (inactive).
For the compound `CC1CCN(Cc2ccc(-c3nn[nH]n3)cc2)CC1`, the cell count in assay [1] amounted to 582. Moreover, the inhibition in assay [1] was -2.9% (inactive); in assay [3] it was -29.4% (inactive); in assay [7], 15.7% (inactive); in assay [8] it was 27.1% (inactive). Further, the inhibition of aggregation in assay [2] is 17.9% (inactive). The nuclei count in assay [2] was found to be 96.8%; in assay [3], 90.6%. Moreover, the fluorescence slope in assay [4] is -0.659 (inactive). Further, the NADPH fluorescence slope in assay [5] is 2.2e-05 (inactive). Moreover, the slope in assay [6] was 0.00582 (inactive).
For the compound `COc1cc2c(cc1NC(=O)COC(=O)Cn1cnc3ccccc31)oc1ccccc12`, the cell count in assay [1] stood at 403. The inhibition in assay [1] is 7.7% (inactive); in assay [3], -2.1% (inactive); in assay [7], 20.9% (inactive); in assay [8] it was 9.12% (inactive). Besides, the inhibition of aggregation in assay [2] was -10.9% (inactive). Besides, the nuclei count in assay [2] came out at 86.8%; in assay [3], 110%. Moreover, in assay [4], the fluorescence slope is -0.533 (inactive). For the same compound, the NADPH fluorescence slope in assay [5] was -2.6e-05 (inactive). Further, in assay [6], the slope was 0.00618 (inactive).
As to `Cc1onc(-c2ccccc2Cl)c1C(=O)NCCn1c(C)cc2ccccc21`, in assay [1], the cell count is 677. Also, the inhibition in assay [1] was 9% (inactive); in assay [3] it was -37.1% (inactive); in assay [7], 15.6% (inactive); in assay [8], 36.3% (inactive). Also, the inhibition of aggregation in assay [2] was 7.9% (inactive). Besides, the nuclei count in assay [2] amounted to 79.4%; in assay [3], 124%. For the same compound, in assay [4], the fluorescence slope is -0.419 (inactive). Besides, the NADPH fluorescence slope in assay [5] is -1.5e-05 (inactive). For the same compound, the slope in assay [6] was 0.00456 (inactive).
